In publication PMC8384837, “Expanding the binding specificity for RNA recognition by a PUF domain”:

Tests used:
Assay in all cases: yeast three-hybrid, YBZ-1, SC-Leu-His + 0.5 mM 3-AT, 4 days
Conditions in all cases: tags: N-Gal4 AD-HA kept; label: inside an RPR1-promoter hybrid RNA with tandem MS2 sites; ssRNA
[1] = target: PUM1 PUF domain R3-YPR (Homo sapiens, UniProt Q14671 828-1176, C935Y;R936P;Q939R)
How it was run: (§1)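 Repeat regions from input (SC-Leu) and selection (SC-Leu-His + 0.5 mM 3-AT) plates were PCR-amplified and Illumina-sequenced after four days of growth. The cells were strain YBZ-1 with a LexA–MS2 coat fusion and a HIS3 reporter, co-expressing Pumilio-1 PUF domain libraries and matching RNA elements from a centromeric plasmid. The interaction score is the log change in variant frequency from input to selection, taken in log2 with a pseudocount of 1 for absent variants.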

[2] = target: PUM1 PUF domain R3-WFG (Homo sapiens, UniProt Q14671 828-1176, C935W;R936F;Q939G)
How it was run: as §1

[3] = target: PUM1 PUF domain R3-EWT (Homo sapiens, UniProt Q14671 828-1176, C935E;R936W;Q939T)
Chain of PUM1 PUF domain R3-EWT (Q14671 828-1176 C935E/R936W/Q939T): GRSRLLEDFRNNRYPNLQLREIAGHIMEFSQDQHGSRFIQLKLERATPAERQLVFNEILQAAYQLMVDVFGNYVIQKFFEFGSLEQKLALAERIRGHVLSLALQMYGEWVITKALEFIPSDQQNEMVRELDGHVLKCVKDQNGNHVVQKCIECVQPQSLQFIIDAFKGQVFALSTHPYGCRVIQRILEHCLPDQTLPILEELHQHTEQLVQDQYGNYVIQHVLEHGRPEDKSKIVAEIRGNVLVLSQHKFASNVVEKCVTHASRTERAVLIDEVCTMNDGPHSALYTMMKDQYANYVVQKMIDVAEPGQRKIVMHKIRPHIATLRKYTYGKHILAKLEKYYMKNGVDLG
How it was run: as §1

[4] = target: PUM1 PUF domain R7-QGR (Homo sapiens, UniProt Q14671 828-1176, S1079Q;N1080G;E1083R)
Chain of PUM1 PUF domain R7-QGR (Q14671 828-1176 S1079Q/N1080G/E1083R): as the sequence (Q14671 828-1176 C935E/R936W/Q939T) above, with E108C, W109R, T112Q, S252Q, N253G, E256R counted along it
How it was run: as §1

[5] = target: PUM1 PUF domain R4-ARV (Homo sapiens, UniProt Q14671 828-1176, N971A;H972R;Q975V)
Chain of PUM1 PUF domain R4-ARV (Q14671 828-1176 N971A/H972R/Q975V): as the sequence (Q14671 828-1176 C935E/R936W/Q939T) above, with E108C, W109R, T112Q, N144A, H145R, Q148V counted along it
How it was run: as §1

[6] = target: PUM1 PUF domain R3-PHE (Homo sapiens, UniProt Q14671 828-1176, C935P;R936H;Q939E)
Chain of PUM1 PUF domain R3-PHE (Q14671 828-1176 C935P/R936H/Q939E): as the sequence (Q14671 828-1176 C935E/R936W/Q939T) above, with E108P, W109H, T112E counted along it
How it was run: as §1

[7] = target: PUM1 PUF domain R5-GQK (Homo sapiens, UniProt Q14671 828-1176, C1007G;R1008Q;Q1011K)
Chain of PUM1 PUF domain R5-GQK (Q14671 828-1176 C1007G/R1008Q/Q1011K): as the sequence (Q14671 828-1176 C935E/R936W/Q939T) above, with E108C, W109R, T112Q, C180G, R181Q, Q184K counted along it
How it was run: as §1

[8] = target: PUM1 PUF domain R5-ELW (Homo sapiens, UniProt Q14671 828-1176, C1007E;R1008L;Q1011W)
Chain of PUM1 PUF domain R5-ELW (Q14671 828-1176 C1007E/R1008L/Q1011W): as the sequence (Q14671 828-1176 C935E/R936W/Q939T) above, with E108C, W109R, T112Q, C180E, R181L, Q184W counted along it
How it was run: as §1

[9] = target: T1, PUM1 PUF domain R6-KWL (Homo sapiens, UniProt Q14671 828-1176, N1043K;Y1044W;Q1047L)
T1 sequence: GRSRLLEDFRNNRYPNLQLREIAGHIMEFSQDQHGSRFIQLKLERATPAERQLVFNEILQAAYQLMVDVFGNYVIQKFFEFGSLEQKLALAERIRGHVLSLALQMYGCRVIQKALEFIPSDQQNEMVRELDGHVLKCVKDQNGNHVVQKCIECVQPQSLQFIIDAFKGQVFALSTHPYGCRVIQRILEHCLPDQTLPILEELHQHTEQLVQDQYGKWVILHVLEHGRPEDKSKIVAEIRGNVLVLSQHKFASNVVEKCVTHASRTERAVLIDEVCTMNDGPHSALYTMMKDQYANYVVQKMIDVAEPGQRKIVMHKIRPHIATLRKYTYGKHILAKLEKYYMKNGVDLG
How it was run: as §1

[10] = target: PUM1 PUF domain R7-DWE (Homo sapiens, UniProt Q14671 828-1176, S1079D;N1080W)
How it was run: as §1

[11] = target: PUM1 PUF domain R5-KQS (Homo sapiens, UniProt Q14671 828-1176, C1007K;R1008Q;Q1011S)
How it was run: as §1

[12] = target: PUM1 PUF domain R8-VYR (Homo sapiens, UniProt Q14671 828-1176, N1122V;Q1126R)
How it was run: as §1

[13] = target: PUM1 PUF domain R3-AFP (Homo sapiens, UniProt Q14671 828-1176, C935A;R936F;Q939P)
How it was run: as §1

[14] = target: PUM1 PUF domain R1-RNR (Homo sapiens, UniProt Q14671 828-1176, S863R;R864N;Q867R)
Chain of PUM1 PUF domain R1-RNR (Q14671 828-1176 S863R/R864N/Q867R): as the sequence (Q14671 828-1176 C935E/R936W/Q939T) above, with S36R, R37N, Q40R, E108C, W109R, T112Q counted along it
How it was run: as §1

[15] = target: PUM1 PUF domain R5-NLS (Homo sapiens, UniProt Q14671 828-1176, C1007N;R1008L;Q1011S)
Chain of PUM1 PUF domain R5-NLS (Q14671 828-1176 C1007N/R1008L/Q1011S): as the sequence (Q14671 828-1176 C935E/R936W/Q939T) above, with E108C, W109R, T112Q, C180N, R181L, Q184S counted along it
How it was run: as §1

[16] = target: PUM1 PUF domain R5-KAR (Homo sapiens, UniProt Q14671 828-1176, C1007K;R1008A;Q1011R)
How it was run: as §1

[17] = target: PUM1 PUF domain R5-EWF (Homo sapiens, UniProt Q14671 828-1176, C1007E;R1008W;Q1011F)
How it was run: as §1

[18] = target: PUM1 PUF domain R5-NPE (Homo sapiens, UniProt Q14671 828-1176, C1007N;R1008P;Q1011E)
Chain of PUM1 PUF domain R5-NPE (Q14671 828-1176 C1007N/R1008P/Q1011E): as the sequence (Q14671 828-1176 C935E/R936W/Q939T) above, with E108C, W109R, T112Q, C180N, R181P, Q184E counted along it
How it was run: as §1

[19] = target: PUM1 PUF domain R5-DQE (Homo sapiens, UniProt Q14671 828-1176, C1007D;R1008Q;Q1011E)
How it was run: as §1

[20] = target: PUM1 PUF domain R8-HFM (Homo sapiens, UniProt Q14671 828-1176, N1122H;Y1123F;Q1126M)
How it was run: as §1

Chain of PUM1 PUF domain R3-YPR (Q14671 828-1176 C935Y/R936P/Q939R): as the sequence (Q14671 828-1176 C935E/R936W/Q939T) above, with E108Y, W109P, T112R counted along it

GGCUAGAACUAGUGGAUCCCCCGGCGCCCGGCGGCUCGAGCCCGGGUAAGUGUAAUUAGUCUGCAUGCCGCCGGGCGCCAUGCCUGCAGGUCGACUCUAGAAAACAUG
binding signal [1]: 0.67 log2 enrichment (interaction score) | binding signal [2]: 2.57 log2 enrichment (interaction score)

GGCUAGAACUAGUGGAUCCCCCGGCGCCCGGCGGCUCGAGCCCGGGUAAGUGUAAGUAGUCUGCAUGCCGCCGGGCGCCAUGCCUGCAGGUCGACUCUAGAAAACAUG
binding signal [1]: 3.45 log2 enrichment (interaction score) | binding signal [3]: 4.76 log2 enrichment (interaction score) | binding signal [2]: 2.77 log2 enrichment (interaction score)

GGCUAGAACUAGUGGAUCCCCCGGCGCCCGGCGGCUCGAGCCCGGGUAAGUUUAAAUAGUCUGCAUGCCGCCGGGCGCCAUGCCUGCAGGUCGACUCUAGAAAACAUG
binding signal [4]: 2.75 log2 enrichment (interaction score)

GGCUAGAACUAGUGGAUCCCCCGGCGCCCGGCGGCUCGAGCCCGGGUAAGUGUAAAUAGUCUGCAUGCCGCCGGGCGCCAUGCCUGCAGGUCGACUCUAGAAAACAUG
binding signal [3]: 4.31 log2 enrichment (interaction score) | binding signal [5]: 4.56 log2 enrichment (interaction score) | binding signal [6]: 4.47 log2 enrichment (interaction score) | binding signal [7]: 2.37 log2 enrichment (interaction score) | binding signal [8]: 2.28 log2 enrichment (interaction score) | binding signal [9]: 5.66 log2 enrichment (interaction score) | binding signal [10]: 2.44 log2 enrichment (interaction score) | binding signal [11]: 0.39 log2 enrichment (interaction score) | binding signal [12]: 4.52 log2 enrichment (interaction score) | binding signal [13]: 5.95 log2 enrichment (interaction score)

GGCUAGAACUAGUGGAUCCCCCGGCGCCCGGCGGCUCGAGCCCGGGUAAGUGUAAAUCGUCUGCAUGCCGCCGGGCGCCAUGCCUGCAGGUCGACUCUAGAAAACAUG
binding signal [14]: 4.17 log2 enrichment (interaction score)

GGCUAGAACUAGUGGAUCCCCCGGCGCCCGGCGGCUCGAGCCCGGGUAAGUGUAAAUUGUCUGCAUGCCGCCGGGCGCCAUGCCUGCAGGUCGACUCUAGAAAACAUG
binding signal [14]: 4.23 log2 enrichment (interaction score)

GGCUAGAACUAGUGGAUCCCCCGGCGCCCGGCGGCUCGAGCCCGGGUAAGUGUUAAUAGUCUGCAUGCCGCCGGGCGCCAUGCCUGCAGGUCGACUCUAGAAAACAUG
binding signal [15]: 6.48 log2 enrichment (interaction score) | binding signal [16]: 2.72 log2 enrichment (interaction score) | binding signal [17]: 3.15 log2 enrichment (interaction score)

GGCUAGAACUAGUGGAUCCCCCGGCGCCCGGCGGCUCGAGCCCGGGUAAGUGUGAAUAGUCUGCAUGCCGCCGGGCGCCAUGCCUGCAGGUCGACUCUAGAAAACAUG
binding signal [18]: 4.36 log2 enrichment (interaction score) | binding signal [19]: 3.83 log2 enrichment (interaction score)

GGCUAGAACUAGUGGAUCCCCCGGCGCCCGGCGGCUCGAGCCCGGGUAAGUGUACAUAGUCUGCAUGCCGCCGGGCGCCAUGCCUGCAGGUCGACUCUAGAAAACAUG
binding signal [5]: 0.8 log2 enrichment (interaction score)

GGCUAGAACUAGUGGAUCCCCCGGCGCCCGGCGGCUCGAGCCCGGGUAAGUGUCAAUAGUCUGCAUGCCGCCGGGCGCCAUGCCUGCAGGUCGACUCUAGAAAACAUG
binding signal [7]: 2.24 log2 enrichment (interaction score) | binding signal [16]: 4.29 log2 enrichment (interaction score) | binding signal [11]: 3.98 log2 enrichment (interaction score)

GGCUAGAACUAGUGGAUCCCCCGGCGCCCGGCGGCUCGAGCCCGGGUAAGCGUAAAUAGUCUGCAUGCCGCCGGGCGCCAUGCCUGCAGGUCGACUCUAGAAAACAUG
binding signal [12]: 5.17 log2 enrichment (interaction score) | binding signal [20]: 2.95 log2 enrichment (interaction score)
